Experiment [1] can be described thus: compound effects on lung adenocarcinoma cell viability – A549, calcein-AM fluorescence, 48 h, basal, profiling panel (AID 1162). Note: test concentration not given here. The settings on record: higher = more signal.
Experiment [2] is described as follows: compound effects on differentiated 3T3-L1 adipocyte viability – cell-based, 3T3-L1 adipocytes, calcein-AM fluorescence, 48 h, basal, profiling panel (AID 1163). Note: test concentration not given here. As to conditions: 3T3-L1 adipocytes viability, higher = more signal.
Experiment [3] is described as follows: compound effects on hepatocellular carcinoma cell viability – HepG2, calcein-AM fluorescence, 48 h, basal, profiling panel (AID 1164). Note: test concentration not given here. As to conditions: higher = more signal.
Experiment [4] can be described thus: compound effects on multiple myeloma cell viability – MM1S, calcein-AM fluorescence, 48 h, basal, profiling panel (AID 1165).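 Note: viability of MM1S multiple myeloma cells under basal unstimulated conditions; test concentration not given here.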 The settings on record: higher = more signal.
Experiment [5] in a line: calcein-AM signal in unstimulated myeloma cells – cell-based, calcein-AM fluorescence, 48 h, PK04 Diversity Set, profiling panel (AID 1166).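 Note: cells grown under basal conditions without added stimulus; test concentration not given here.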 The settings on record: RPMI8226 myeloma viability, higher = more signal.
The nature of experiment [6]: JC-1 mitochondrial signal, unstimulated HepG2 cells – cell-based, JC-1 fluorescence, 24 h, 100 nL compound, profiling panel (AID 1167). Note: test concentration not given here. The settings on record: HepG2 mitochondrial potential, higher = more signal.
A short description of experiment [7]: JC-1 mitochondrial signal, unstimulated adipocytes – cell-based, JC-1 fluorescence, 3T3-L1 adipocytes, 24 h, 100 nL compound, profiling panel (AID 1168). Note: test concentration not given here. As to conditions: JC-1 mitochondrial fluorescence, higher = more signal, called active from +8 up or from −8 down.
A short description of experiment [8]: JC-1 mitochondrial signal, unstimulated myeloma cells – cell-based, JC-1 fluorescence, RPMI8226, 24 h, 100 nL compound, profiling panel (AID 1169). Note: test concentration not given here. The settings on record: JC-1 mitochondrial potential fluorescence, higher = more signal.
A short description of experiment [9]: JC-1 mitochondrial signal, unstimulated MM1S myeloma – cell-based, JC-1 fluorescence, 24 h, 100 nL compound, profiling panel (AID 1170). Note: test concentration not given here. As to conditions: MM1S mitochondrial potential, higher = more signal.
A short description of experiment [10]: resazurin metabolic signal in A549 cells – cell-based, resazurin fluorescence, 24 h, PK04 Diversity Set, profiling panel (AID 1171). Note: test concentration not given here. As to conditions: A549 viability, higher = more signal, called active from +8 up or from −8 down. A general note: Alamar Blue is a resazurin reagent that responds to reducing activity.
A short description of experiment [11]: resazurin metabolic signal in HepG2 cells – cell-based, resazurin fluorescence, 24 h, PK04 Diversity Set, profiling panel (AID 1172). Note: test concentration not given here. As to conditions: HepG2 viability, higher = more signal.
Experiment [12] can be described thus: budding yeast growth changes without added modifier – OD600, strain BY4716, 24 h, basal condition, primary screen (AID 1173). As to conditions: S. cerevisiae BY4716 growth, OD600, 24 h; higher = more signal, called active from +8 up or from −8 down.
Experiment [13] can be described thus: viability profiling in MM1S myeloma cells – cell-based, resazurin fluorescence, basal, 24 h, PK04 Diversity Set, profiling panel (AID 1174). Note: test concentration not given here. As to conditions: higher = more signal, called active from +8 up or from −8 down.
Experiment [14] concerns the target Dihydroorotate dehydrogenase (quinone), mitochondrial (Plasmodium falciparum (isolate 3D7)) (UniProt Q08210). Put plainly: inhibition of P. falciparum DHODH – biochemical, C-terminal His tag, absorbance 600 nm, primary screen (AID 1175).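 Note: recombinant parasite enzyme with a five histidine tag at its C terminus; test concentration not given here.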 The settings on record: PfDHODH enzyme, DCIP absorbance 600 nm; higher = more signal, called active from +8 up or from −8 down.

Experiment [15] is described as follows: inhibition of PAO1 biofilm formation – strain PAO1, LB-PBS medium, absorbance 600 nm, primary screen (AID 1176). Note: test concentration not given here. As to conditions: P. aeruginosa PAO1 growth/biofilm, A600, 12 h; higher = more signal.
Experiment [16] in a line: growth modulation of vineyard yeast isolate – strain RM11-1a, OD600, basal, 24 h, primary screen (AID 1177).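 Note: cultures grown under basal conditions with no added stressor; test concentration not given here.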 As to conditions: S. cerevisiae RM11-1a growth, OD600, 24 h; higher = more signal, called active from +8 up or from −8 down.
A short description of experiment [17]: growth of efflux-deficient E. coli DRC39 – strain DRC39, OD650, 24 h, E. coli filamentation inducers, primary screen (AID 1178).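 Note: growth measured as culture turbidity by optical density at 650 nm; test concentration not given here.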 The settings on record: E. coli DRC39 acrAB, higher = more signal, called active from +8 up or from −8 down.
A short description of experiment [18]: growth of efflux-deficient E. coli DRC39 – strain DRC39, OD650, 48 h, E. coli filamentation inducers, primary screen (AID 1179).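 Note: screen aims at cell division blockers that make cells filament.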 As to conditions: E. coli DRC39 delta-acrAB growth, higher = more signal, called active from +8 up or from −8 down.
A short description of experiment [19]: viability profiling in RPMI8226 myeloma cells – cell-based, resazurin fluorescence, basal, 24 h, PK04 Diversity Set, profiling panel (AID 1180).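 Note: RPMI8826 multiple myeloma cell line at 5000 cells per well; test concentration not given here.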 As to conditions: higher = more signal.
The target of experiment [20] is E3 ubiquitin-protein ligase XIAP (Homo sapiens) (UniProt P98170). Put plainly: small molecules binding XIAP protein – biophysical, small-molecule microarray, fluorescence 635 nm, primary screen (AID 1181).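 Note: score merges 667 nm emission and signal to noise over triplicate slides.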 The settings on record: higher = more signal.
E3 ubiquitin-protein ligase XIAP (Homo sapiens), sequence (P98170 whole entry, looked up): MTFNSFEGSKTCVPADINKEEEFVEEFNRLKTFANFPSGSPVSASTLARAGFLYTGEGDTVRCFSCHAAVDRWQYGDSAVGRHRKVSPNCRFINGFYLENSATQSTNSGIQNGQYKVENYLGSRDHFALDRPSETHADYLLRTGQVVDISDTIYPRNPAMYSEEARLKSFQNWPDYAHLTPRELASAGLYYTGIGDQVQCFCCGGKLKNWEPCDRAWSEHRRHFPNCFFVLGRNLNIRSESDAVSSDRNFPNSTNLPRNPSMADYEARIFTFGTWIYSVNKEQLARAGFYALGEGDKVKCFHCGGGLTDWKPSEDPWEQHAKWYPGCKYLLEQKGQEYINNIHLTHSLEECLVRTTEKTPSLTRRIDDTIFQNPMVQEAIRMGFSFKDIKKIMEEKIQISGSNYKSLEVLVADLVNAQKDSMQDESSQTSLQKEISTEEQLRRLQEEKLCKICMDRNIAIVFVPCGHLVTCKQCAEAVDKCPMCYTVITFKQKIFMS

The source made the active and inactive calls. Unless noted, the rule behind the calls is not given here.

Dihydroorotate dehydrogenase (quinone), mitochondrial (Plasmodium falciparum (isolate 3D7)), sequence (Q08210 whole entry, looked up): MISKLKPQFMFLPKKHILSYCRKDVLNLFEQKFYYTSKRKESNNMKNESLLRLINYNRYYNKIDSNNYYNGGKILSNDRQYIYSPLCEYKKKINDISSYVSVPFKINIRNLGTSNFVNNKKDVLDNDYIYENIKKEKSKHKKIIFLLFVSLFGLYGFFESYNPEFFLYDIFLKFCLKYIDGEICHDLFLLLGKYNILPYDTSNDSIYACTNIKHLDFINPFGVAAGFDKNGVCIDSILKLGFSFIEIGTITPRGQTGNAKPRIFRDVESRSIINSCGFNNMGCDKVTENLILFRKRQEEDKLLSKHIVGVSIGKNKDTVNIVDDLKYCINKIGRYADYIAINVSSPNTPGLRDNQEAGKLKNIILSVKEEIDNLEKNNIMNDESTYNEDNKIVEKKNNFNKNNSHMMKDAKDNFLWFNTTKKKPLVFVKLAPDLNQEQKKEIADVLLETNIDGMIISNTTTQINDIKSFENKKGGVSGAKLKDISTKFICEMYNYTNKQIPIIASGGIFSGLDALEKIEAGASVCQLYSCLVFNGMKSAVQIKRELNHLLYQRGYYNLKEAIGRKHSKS

`O=C(CS)NCCCCCCNC(=O)[C@@H]1C[C@@H]2C(=O)N[C@@H](Cc3ccccc3)C(=O)N2[C@@H]1c1cccc(OCCO)c1`: the z-score in experiment [1] is -0.55; in experiment [2], 0.363; in experiment [3], 0.371; in [4], -0.204; in experiment [5], 0.537; in [6], -1.28. In addition, the z-score was 0.476 (inactive) in experiment [7]; 0.198 in [8]; -0.143 in [9]; -0.436 (inactive) in experiment [10]; 0.531 in experiment [11]; 0.49 (inactive) in [12]. Besides, the z-score in [13] is -0.137 (inactive); in experiment [15] it was 0.255 (inactive); in experiment [16] it was 0.0598 (inactive); in experiment [17], 0.051 (inactive); in [18], 0.0288 (inactive); in [19] it was -0.549. For the same compound, the results for the composite z-score in experiment [14] and in experiment [20] were -0.0547 (inactive) and 0.0264, respectively.

For `C[N+](C)(C)CCCCCCNC(=O)[C@@H]1C[C@@H]2C(=O)N[C@@H](Cc3ccccc3)C(=O)N2[C@@H]1c1cccc(OCCO)c1`, the z-score in [1] was 0.741; in experiment [2] it was 0.0098; in [3] it was 0.417; in experiment [4] it was 0.653; in experiment [5] it was 0.925; in experiment [6], -0.432. Besides, the z-score in [7] was 0.543 (inactive); in experiment [8] it was -0.267; in [9], -0.544; in experiment [10], 0.898 (inactive); in [11], 0.844; in experiment [12] it was -0.393 (inactive). For the same compound, the z-score in experiment [13] was 0.328 (inactive); in experiment [15] it was -0.27 (inactive); in [16], 0.153 (inactive); in experiment [17], 1.14 (inactive); in experiment [18], 1.35 (inactive); in experiment [19], 0.755. In addition, the composite z-score in experiment [14] is -0.0631 (inactive); in [20], 0.0905.

Turning to `COCCOC(=O)N1C(=O)[C@@]2(c3cc(C#Cc4ccc(OC)cc4)ccc31)[C@H](c1ccc(O)cc1)N1[C@H](c3ccccc3)[C@H](c3ccccc3)OC(=O)[C@H]1[C@@H]2C(=O)N1CCc2cc(OC)c(OC)cc2C1`, the z-score in [1] was -0.548; in experiment [2], 1.22; in experiment [3], -0.486; in experiment [4] it was -0.0636; in [5] it was -0.063; in experiment [6], 0.793. The z-score in experiment [7] is 2.76 (inactive); in experiment [8], 0.188; in experiment [9], 0.108; in experiment [10], 0.776 (inactive); in [11], 0.28; in [12] it was -0.465 (inactive). Besides, the z-score in [13] is -0.0918 (inactive); in experiment [15], 0.457 (inactive); in experiment [16], -0.694 (inactive); in experiment [17], -0.232 (inactive); in experiment [18], -0.779 (inactive); in experiment [19], 0.572. Further, the values for the composite z-score in [14] and in [20] were -0.463 (inactive) and -0.197, respectively.

With `O=C1c2ccccc2[C@](Cc2ccccc2I)(C(=O)NCCN2CCOCC2)[C@H](c2ccc(CO)cc2)N1Cc1ccccc1Cl`, the z-score in [1] was 0.537; in [2], 0.261; in [3], 0.63; in experiment [4] it was -1.66; in experiment [5], -1.88; in experiment [6], 1.77. Besides, the z-score in experiment [7] is -0.585 (inactive); in experiment [8] it was -0.273; in experiment [9] it was 0.918; in experiment [10] it was 0.928 (inactive); in experiment [11], -0.322; in experiment [12], -0.935 (inactive). Besides, the z-score in experiment [13] is 0.618 (inactive); in experiment [15], 0.916 (inactive); in experiment [16] it was -0.0576 (inactive); in experiment [17], 0.768 (inactive); in [18], -0.108 (inactive); in [19] it was 0.304. Besides, the composite z-score is -0.0768 (inactive) in experiment [14] and -0.102 in experiment [20].

Take `C=CCOC(=O)[C@@H]1[C@H]2C(=O)O[C@H](c3ccccc3)[C@H](c3ccccc3)N2[C@H](c2ccc(OCCOC(=O)[C@@H]3C[C@@H]4C(=O)NCC(=O)N4[C@@H]3c3ccc(O)cc3)cc2)[C@@]12C(=O)Nc1ccc(I)cc12`: the z-score is -0.814 in [1]; 0.198 in [2]; -0.207 in experiment [3]; -0.647 in experiment [4]; -0.319 in experiment [5]; -2.11 in experiment [6]. Besides, the z-score in [7] was -0.444 (inactive); in experiment [8], -0.972; in experiment [9], -0.919; in experiment [10], 0.994 (inactive); in [11] it was 0.978; in experiment [12] it was 0.286 (inactive). The z-score was 1.11 (inactive) in experiment [13]; 0.118 (inactive) in [15]; 1.38 (inactive) in experiment [16]; 0.202 (inactive) in experiment [17]; -0.515 (inactive) in experiment [18]; 1.3 in experiment [19]. For the same compound, the results for the composite z-score in experiment [14] and in experiment [20] were -0.365 (inactive) and 0.164, respectively.

The values above are taken from PubChem BioAssay.
